From PubChem
Only some compounds are listed: those with a hit (about 11% of all), similar ones and a draw of the others.
AMA1-RON2 inh: qHTS for Inhibitors of AMA1-RON; Towards Development of Antimalarial Drug Lead: Primary Screen; Plasmodium falciparum AMA1 (3D7) - RON2 peptide interaction; AlphaScreen AMA1-biotinylated RON2 peptide binding; Potency, µM (top dose mostly 58.2 µM), for the others: top-dose activity change, negative = inhibition, usual class: inhibitors; 360,000 compounds, 0.2% hits; AID 720542, 2013;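 also: 0% = vehicle wells and -100% = peptide control; nearly all actives have a fitted effect of over 45% in size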
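AMA1 (3D7) with his tag at 25 nM final met compounds first, then biotinylated RON2 peptide at 25 nM; detection used donor plus acceptor beads, 10 µg/mL apiece, read by AlphaScreen after 30 min at room temperature.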
Pf growth 48h: Primary qHTS for delayed death inhibitors of the malarial parasite plastid, 48 hour incubation; P. falciparum luciferase growth in erythrocytes, 48 h; Potency, µM (series often up to 28.7 µM), without a hit: top-dose activity change, negative = inhibition, most hits filed as inhibitors; 310,000 compounds, 5.9% hits; AID 504832, 2011
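A one-generation exposure of luciferase-tagged malaria parasites in RPMI 1640/Albumax erythrocyte culture, 37 C and 5% CO2. Inhibition is inferred from decreased luminescence after adding detection reagent.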
AmpC detergent: qHTS Inhibitors of AmpC Beta-Lactamase (assay with detergent) | 370,000 compounds, 0.041% hits | P00811 | Potency, µM (top dose mostly 114 µM), without a hit: top-dose activity change, negative = inhibition, usual class: inhibitors | AmpC hydrolysis of nitrocefin, absorbance 480 nm, 0.01% Triton;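 also: 0% = no-compound wells and -100% = no-enzyme wells; nearly all actives have a fitted effect of over 25% in size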
Target sequence (P00811 whole entry, looked up): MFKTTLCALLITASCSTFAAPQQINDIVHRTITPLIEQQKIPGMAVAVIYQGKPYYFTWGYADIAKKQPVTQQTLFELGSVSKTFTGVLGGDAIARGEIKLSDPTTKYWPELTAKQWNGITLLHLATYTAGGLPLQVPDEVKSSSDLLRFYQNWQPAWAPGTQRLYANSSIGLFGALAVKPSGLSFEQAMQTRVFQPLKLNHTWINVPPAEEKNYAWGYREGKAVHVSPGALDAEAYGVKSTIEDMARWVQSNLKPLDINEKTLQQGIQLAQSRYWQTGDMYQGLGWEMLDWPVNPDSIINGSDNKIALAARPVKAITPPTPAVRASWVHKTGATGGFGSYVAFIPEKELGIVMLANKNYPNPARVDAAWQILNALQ
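AmpC (5.3 nM in the dispensed reagent) in 20 mM phosphate pH 7.0 with 0.01% (detergent screen) or 0.0001% Triton X-100 was preincubated with compounds for 15 min at room temperature. Nitrocefin was then added from an 800 uM solution, and hydrolysis was followed at 480 nm.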
AmpC inh no detg: qHTS Inhibitors of AmpC Beta-Lactamase (assay without detergent). P00811. AmpC nitrocefin hydrolysis, absorbance 480 nm, 0.0001% Triton. Potency, µM (highest dose often 57.1 µM), for the others: top-dose activity change, negative = inhibition, most hits filed as inhibitors. 330,000 compounds, 0.52% hits;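 also: plate controls were no compound for no effect and no enzyme for full effect; nearly all actives have a fitted effect of over 20% in size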
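AmpC (5.3 nM in the dispensed reagent) in 20 mM phosphate pH 7.0 with 0.01% (detergent screen) or 0.0001% Triton X-100 was preincubated with compounds for 15 min at room temperature. Nitrocefin was then added from an 800 uM solution, and hydrolysis was followed at 480 nm.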
HCV inh: qHTS Assay for Inhibitors of Hepatitis C Virus (HCV) | Huh7.5.1 HCVcc-Cre infection, luciferase reporter, 44 h | Potency, µM (top dose mostly 41.8 µM), for inactives: at the top dose activity change, negative = inhibition, actives largely listed as inhibitors | 340,000 compounds, 3.4% hits
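1,000 cells/well; 4 h culture; + compound; + HCVcc-Cre (~0.5 moi); 44 h; luciferase substrate, RT 15 min; read 15 sec.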
Pf growth 96h: Primary qHTS for delayed death inhibitors of the malarial parasite plastid, 96 hour incubation; AID 504834, 2011; Potency, µM (titrated, usually from 28.7 µM), inactives show top-dose activity change, negative = inhibition, actives largely listed as inhibitors; P. falciparum luciferase reporter growth, 96 h; 320,000 compounds, 6.9% hits
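P. falciparum expressing integrated firefly luciferase grown in erythrocytes (2% hematocrit, 0.05% parasitemia final) with compounds for 96 hours at 37 C, 5% CO2. Growth inhibition read as loss of luminescence after adding luciferase detection reagent.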
An asterisk follows results filed as active; ? = inconclusive; . = no result given; [ ] = another dose, or the depositor's remark. Calls follow the shape of the dose curve; as a rule, active = well fitted curve in the direction sought with a large enough effect; inconclusive = small, poorly fitted or top-dose-only effect, or another doubt; inactive = no such curve, though single readings can be large; an effect the other way counts as inactive or inconclusive. Unless noted, % is scaled to controls: 0 for no effect and ±100 for the full control effect; potency is read from the fitted curve at half-maximal effect.

SMILES	AMA1-RON2 inh	Pf growth 48h	AmpC detergent	AmpC inh no detg	HCV inh	Pf growth 96h
CCn1c(=O)c2c(nc3n2CC(C)CN3CCc2ccccc2)n(C)c1=O (stereo not drawn)	-26%	12µM*	?	72%	-28%	8.3µM*
CN(C)c1ncc(S(=O)(=O)c2ccc(Cl)cc2)c(-c2ccccc2)n1	2%	?	-2%	7%	?	?
CCOCCCn1cc(C(=O)c2cc(Br)ccc2O)cc(C#N)c1=O	-16%	5.2µM*	4%	-37%	-18%	?
Cc1cc(C)n(-c2ccc(C(=O)NCC(c3ccco3)N3CCCC3)cc2)n1 (stereo not drawn)	0%	?	-12%	59%	0%	5.2µM*
Cc1cc(=O)[nH]c(SCC(=O)Nc2ccc(Br)cc2)c1C#N	7%	.	?	-30%	-10%	15µM*
Cc1nc2c(cc1N)nc(C)n2Cc1ccccc1	0%	-2%	-12%	1%	15%	2.6µM*
CCOc1cc(NC(=O)c2ccco2)c(OCC)cc1NC(=O)COc1ccccc1C	-4%	.	.	.	?	.
COc1ccc(-n2ncc3c(SCC(=O)N4CCN(c5ccccc5OC)CC4)ncnc32)cc1	5%	?	-9%	-2%	13µM*	-4%
COc1ccc(-c2nc3sc(CCNC(=O)C(=O)Nc4c(C)cccc4C)c(C)n3n2)cc1	.	.	2%	.	.	.
CCOC(=O)c1ccc(NC(=O)Cn2nnc(-c3ccccc3F)n2)cc1	11%[11.6 µM]	-16%	-2%	35µM*	-14%	13%
Cc1ccnc(NS(=O)(=O)c2ccc(NC(=O)c3cc(=O)c4ccc(C)c(C)c4o3)cc2)n1	.	.	18%	.	.	.
CCOC(=O)c1c(NC(=O)c2ccc(S(=O)(=O)N3CCOCC3)cc2)sc2c1CCN(C)C2	-8%	12µM*	-10%	158%	?	?
C[C@@H]1CN(Cc2nc(-c3ccc(Cl)cc3)no2)C[C@H](C)O1	?	-11%	3%	41%	-21%	10%
Cc1nc(-n2nc(C)c(Cc3ccccc3Cl)c2C)sc1C(=O)Nc1ccccc1F	.	.	23%	.	.	.
N#Cc1c(N2CCCC(O)C2)nc(N)c2c(N)nc3c(c12)CC(=O)N3C12CC3CC(CC(C3)C1)C2 (stereo not drawn)	8%	?	-2%	-14%	4µM*	0.21µM*
CN(CCC#N)C(=O)COC(=O)c1c2c(nc3ccccc13)/C(=C\c1ccco1)CC2	?	.	.	.	13µM*	.
CN(CCOc1ccc(-c2ccn(S(=O)(=O)c3cccc4ccccc34)n2)cc1)c1ccccn1	1%	10µM*	5%	?	?	9.3µM*
CCOc1ccccc1NC(=O)Cn1c(=O)n(-c2ccc(C)c(C)c2)c(=O)c2c(C)c(C(=O)N(C)C)sc21	.	.	7%	.	.	.
COc1ccccc1NC(=O)CNC(=O)c1ccc(Br)o1	-12%	25%	?	1%	3%	0.029µM*
COC(=O)C1=CN(C2CC2)C=C(C(=O)OC)C1c1ccc(C(=O)OC)cc1	24%	?	-12%	22%	-12%	225%
Cc1ccc(S(=O)(=O)c2nc(S(=O)(=O)c3ccc(C)cc3)c(NCc3ccco3)s2)cc1	2%	?	?	-42%	-20%	13µM*
COc1ccccc1N1CCN(S(=O)(=O)c2ccc3nc(-c4ccccc4)[nH]c3c2)CC1	-20%	-25%	-8%	-7%	-24%	2.9µM*
CCOC(=O)c1[nH]c2c(c1Cc1ccccc1)C(=O)CC(c1ccc(OC)cc1)C2 (stereo not drawn)	.	.	-11%	.	.	.
O=C(CCc1nnc(Cc2ccc(-c3ccccc3)cc2)o1)N1CCCC1	24%	?	6%	149%	?	9.3µM*
CCCOc1ccc(C(=O)Nc2cc3nn(-c4ccc(CC)cc4)nc3cc2C)cc1	.	.	-1%	.	.	.
COc1ccc(-c2cc(NCc3ccc(C)cc3)n3cnnc3n2)cc1	.	.	0%	.	.	.
